Screens as filed in PubChem.
HCV inh = HCV inhibition; Huh7.5.1 HCVcc-Cre infection, luciferase reporter, 44 h; Potency, µM (titrated, usually from 41.8 µM), inactives show top-dose activity change, negative = inhibition, hits mostly inhibitors; 3.4% of 340,000 active; AID 651820; active = well fitted inhibition curve with a large enough effect; inconclusive = small, poorly fitted or top-dose-only effect, or another doubt; inactive = no such curve, though single readings can be large or run the other way; also: potency is read from the fitted curve at half-maximal effect
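A cell-based infection assay in which seeded cells (1,000 per well) receive test compound after 4 h, are inoculated with HCVcc-Cre at approximately 0.5 moi, and are incubated 44 h before luminescence detection.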
FMDV inh = antivirals against foot and mouth disease virus; FMDV antiviral cell-based qHTS; Potency, µM (highest dose often 57.9 µM), inactives show top-dose activity change, negative = inhibition, usual class: inhibitors; 1.2% of 410,000 active; AID 1159524; calls by dose curve; tested in HEK293T cells; also: read-out not given here; potency is read from the fitted curve at half-maximal effect; nearly all actives have a fitted effect of over 45% in size
Lassa entry inh = inhibitors of Lassa virus binding or cell entry. AID 540256. Lassa virus pseudotype entry inhibition, cell reporter. 1.2% of 300,000 active. Potency, µM (highest dose often 37.9 µM), without a hit: at the highest dose activity change, negative = inhibition, usual class: inhibitors; calls by dose curve; tested in HEK293 cells; also: potency is read from the fitted curve at half-maximal effect; nearly all actives have a fitted effect of over 50% in size
HCMV inh = blocks human cytomegalovirus replication | HFF cells, HCMV-luciferase reporter, 72 h; hits give low values | AID 1259415 | activity change, negative = inhibition, % at 57.5 µM | 4.5% of 410,000 active; in the data active = activity change below about -60%; inconclusive = no clear call, values can overlap the other calls; inactive = above about -39%
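Inhibition of viral replication was scored as loss of reporter luminescence in HFFs infected with HCMV-luciferase (MOI 1 PFU/cell) for 72 h; compounds tested at 2 doses, normalized to buffer and Salinomycin controls.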
MARV entry inh = blocks Marburg virus binding to or entry into cells | Potency, µM (series often up to 37.8 µM), inactives show at the top dose activity change, negative = inhibition, hits mostly inhibitors | 1.8% of 300,000 active | AID 540276 | Marburg virus pseudotyped entry inhibition, cell reporter; calls by dose curve; tested in HEK293 cells; also: potency is read from the fitted curve at half-maximal effect
* marks the source's active call; other numbers are inactive results; ? = inconclusive; . = no result given; [ ] = another dose, or the depositor's remark. Only some compounds are listed: those with a hit (about 7.9% of all), similar ones and a draw of the others. % is scaled to controls: 0 for no effect and ±100 for the full control effect.

SMILES | HCV inh | FMDV inh | Lassa entry inh | HCMV inh | MARV entry inh
Cc1onc(-c2ccccc2Cl)c1C(=O)Oc1cc(N)n(S(=O)(=O)c2ccc(F)cc2)n1 | -25% | 32µM* | -20% | 31 | ?
CN1CCN(CCCNC(=O)c2cc3c(-c4ccc(Cl)cc4)nn(C)c3s2)CC1 | ? | -17% | . | 8 | 1%
O=Cc1ccc2c(c1)OCCOCCOCCOCCO2 | . | -13% | . | -13 | .
COc1ccc(OC)c(/C=N/NC(=O)c2cc3c(OC)cc(OC)cc3[nH]2)c1 | 25µM* | ? | ? | 35 | ?
CC/C(=N/Nc1ccc(Cl)cc1)c1cnnc(SC)n1 | -20% | 10% | 18% | 1 | 3%
O=C(O)c1cc2c(s1)-c1ccccc1OC2 | 17% | 7% | 9% | 21 | ?
Nc1cc(C(=O)OCC(=O)N2CCC(Cc3ccccc3)CC2)ccc1Cl | 0% | -18% | . | -65* | .
Cc1ccc(Cl)cc1N1CCN(CCN)CC1 | 10µM* | 20% | 0% | 1 | -4%
CC1CCN(c2nc3ccccn3c(=O)c2C=O)CC1 | -1% | -5% | . | -36 | .
CC(=O)n1cc([C@H]2C=C(C(N)=O)O[C@@H](OCc3ccc(CO)cc3)C2)c2ccccc21 | 2.8µM* | 0% | . | 10 | .
CCOC(=O)c1c(NC(=O)COc2cccc(C(F)(F)F)c2)sc2c1CCC(C)C2 (stereo not given) | . | -9% | 2%[46.1 µM] | 8 | .
Cc1ccnc(N/C=C(\C#N)c2nc(-c3cccc(Br)c3)cs2)c1 | ? | -10% | ? | -80* | ?
Cc1cc(/C=C2\SC(=Nc3ccccc3)NC2=O)c(C)n1-c1ccc(S(N)(=O)=O)cc1 | 4.5µM* | ? | ? | -96* | 8.9µM*
COc1ccc2ccccc2c1CNC(C)c1ccccc1 (stereo not given) | 5.6µM* | -17% | . | -11 | .
Cc1ccc(-n2nc3c(=O)n(C(C)C(=O)NCc4ccccc4C)nc(C)c3c2C)cc1 (stereo not given) | . | ? | -27%[46.1 µM] | 0 | .
CCn1c(C(=O)Nc2ccc(C)cc2C)cc2sc(Cl)cc21 | . | -6% | . | -25 | ?
O=C(C1=C[C@H](c2ccc3c(c2)OCO3)C[C@H](OCc2ccc(CO)cc2)O1)N1CCN(Cc2ccc3c(c2)OCO3)CC1 | 35µM* | ? | . | 0 | .
C=Cc1ccc(Cn2c(C)c(CNCCc3cc(OC)ccc3OC)c(C(=O)O)c2C)cc1 | . | -9% | 16%[46.1 µM] | 0 | -2%[46.1 µM]
Cc1ccc(-c2nnc(SCC(=O)N/N=C/c3ccc(C)s3)n2-c2ccc(C)cc2)cc1 | ? | -6% | ? | -63* | ?
CC1CCN(S(=O)(=O)c2ccc(C(=O)Nc3nnc(-c4ccncc4)o3)cc2)CC1 | ? | -12% | ? | -88* | ?
COCCCn1c(-c2ccc(OC)cc2)cc(C(=O)NC2CCCCCCC2)c1C | ? | -3% | ? | -65* | ?
Cc1oc2ccc(O)c(CN(C)Cc3ccccc3)c2c1C(=O)Nc1cccc(Cl)c1C | . | ? | ? | -66* | ?
Cc1ccsc1/C=N/NC(=O)c1cc(-c2ccncc2)nc2ccccc12 | ? | -20% | ? | -95* | 0.58µM*
COc1ccc(S(=O)(=O)/N=C2/NC(=O)/C(=C/c3ccco3)S2)cc1 | -4% | 46% | 12% | 14 | 9%
CC(=O)Nc1ccc(S(=O)(=O)CC(=O)CS(=O)(=O)c2ccc(NC(C)=O)cc2)cc1 | . | 18% | . | -28 | .
SMILES | HCV inh | FMDV inh | Lassa entry inh | HCMV inh | MARV entry inh
CCOc1ccccc1N1CCN(CC(O)COC2CCCc3ccccc32)CC1 (stereo not given) | 11µM* | 25% | -3% | -16 | ?
CC(=O)c1ccc(Cc2ccc(C(C)=O)cc2)cc1 | 0% | -9% | -17% | -88* | 30%[46.1 µM]
Cc1ccc(N(C)C)cc1 | . | . | . | 37 | .
c1ccc(Sc2ncnc3ccccc23)cc1 | 21% | 9% | 27% | -74* | -13%[14.2 µM]
CCC[C@H]1[C@@H](NS(=O)(=O)c2c(C)cc(C)cc2C)CC[C@@]23CCCN2C(=O)CCC[C@@H]13 | . | . | . | -30 | .
Cc1cc2nc(-c3ccc(SCC(=O)N4CCc5ccccc54)nc3)[nH]c2cc1C | 5µM* | . | ? | -22 | ?
Cc1ccc(Cl)cc1NC(=O)C(NS(=O)(=O)c1cccs1)c1ccccc1 (stereo not given) | -12% | ? | ? | -70* | ?
COC(=O)[C@H](CC(C)C)N(Cc1ccccc1)S(=O)(=O)N(Cc1ccc(OC)cc1)[C@@H](CC(C)C)C(=O)OC | -8%[8.37 µM] | ? | . | -66* | .
Cc1cc(OCC(O)CNC(C)c2ccccc2)ccc1C(C)C (stereo not given) | ? | ? | ? | -4 | ?
